Assay [1] in a line: BmaI1 acyl-homoserine lactone synthase inhibition – biochemical, fluorescence intensity, with counterscreen (AID 720554). The conditions noted are these: BmaI1 enzyme assay, measured here: counterscreen fluorescence % control, concentration not given here.
Assay [2] deals with acyl-homoserine lactone synthase BmaI1 (Burkholderia mallei ATCC 23344). The assay is described as above. The conditions noted are these: BmaI1 enzyme assay, stronger effect = higher value, concentration not given here.

Screen size: about 12,000 compounds; about 45 (0.4%) were called active. Cut-off read from the data, not from the text of the source: active = inhibition mostly above about 83% (no sharp cut-off); inactive = mostly below about 52%. What follows is part of a selection rich in actives, with near analogues and random picks from the rest.

For `COC(=O)COc1ccc2ccc(=O)oc2c1`, the inhibition was -9.5% in assay [1] and -8% (inactive) in assay [2].

Take `Cc1ccccc1N1C(=O)C=CC1=O`: the inhibition was 4% in assay [1] and 82% (active) in assay [2].

As to `CNC(C)c1ccccc1` (stereo not given), the inhibition in assay [1] is -4.5%; in assay [2], -1.5% (inactive).

Take `Sc1ccc2c(c1)OCCCO2`: the figures for the inhibition in assay [1] and in assay [2] were 3.5% and 38% (inactive), respectively.

Consider `NNc1nc(-c2ccccc2)c2cc(Br)ccc2n1`, for which the inhibition in assay [1] was 16.5%; in assay [2], 91% (active).

Turning to `Cc1csc(Cc2nc3ccccc3n2C)n1`, the inhibition in assay [1] was 8%; in assay [2] it was 16% (inactive).

Regarding `COC(=O)c1c(C)[nH]c(=O)[nH]c1=S`, the inhibition was 1.5% in assay [1] and -6.5% (inactive) in assay [2].

Take `Cc1cc(C)nc(SC2=C(N3CCC(C)CC3)C(=O)N(Cc3ccccc3)C2=O)n1`: the inhibition in assay [1] was 4.5%; in assay [2], 14% (inactive).

`Cc1noc(C)c1COc1ccc(C(=O)OCC(N)=O)cc1`: the figures for the inhibition in assay [1] and in assay [2] were 3% and 14% (inactive), respectively.

Regarding `Cc1ccc(C2=NN(C(=O)CSc3ccc4c(c3)OCCO4)C(c3ccco3)C2)cc1` (stereo not given), the inhibition in assay [1] is 0%; in assay [2], 7.5% (inactive).

`COc1ccc(N(C)S(=O)(=O)c2cccc(C(=O)Nc3ccc(N4CCN(C)CC4)cc3C)c2)cc1`: the inhibition in assay [1] was 11.5%; in assay [2], 9% (inactive).

For the molecule `COc1cccc(CC(=O)Nc2cccc(OC)c2)c1`, the values for the inhibition in assay [1] and in assay [2] were 2% and 8.5% (inactive), respectively.

For `Oc1c(C(c2cccnc2)N2CCCCC2)ccc2cccnc12` (stereo not given), the inhibition was -53.5% in assay [1] and -20.5% (inactive) in assay [2].

On to `COC(=O)COc1cc(NO)ccc1N=O`, for which the figures for the inhibition in assay [1] and in assay [2] were 4.5% and 88.5% (active), respectively.

As for `Cc1cccc(OCc2nnc3n2-c2ccccc2SC3)c1`, the inhibition in assay [1] was -6.5%; in assay [2], -1.5% (inactive).

In the case of `Cc1ccc(NC(=O)Nc2ccc3c(c2)C(=O)NC3=O)cc1`, the inhibition is 14% in assay [1] and 9% (inactive) in assay [2].

Regarding `O=S(=O)(c1ccc(N=C=S)cc1)N1CCOCC1`, the inhibition in assay [1] was -3%; in assay [2], 13% (inactive).

Take `NCCCOC1CCCCC1`: the inhibition is 11% in assay [1] and 16.5% (inactive) in assay [2].

Turning to `O=S1(=O)CCN2C=CSC2=N1`, the inhibition in assay [1] was 11.5%; in assay [2], 17% (inactive).

Regarding `CCN(CC)c1ccc(N=CN2CCOCC2)cc1`, the values for the inhibition in assay [1] and in assay [2] were -31% and 53% (inactive), respectively.

On to `Cc1ccc(Cn2c(=S)[nH]c3ccccc32)cc1`, for which the results for the inhibition in assay [1] and in assay [2] were 3% and 97% (active), respectively.

Consider `Cn1c(Cc2cccs2)nnc1SCC(=O)N1CCNC1=O`, for which the inhibition in assay [1] was 2.5%; in assay [2], 15% (inactive).

Turning to `COc1cccc(NC(=O)/C=N/O)c1`, the inhibition in assay [1] is 19.5%; in assay [2], 37.5% (inactive).

Regarding `Cc1csc(=O)n1CN1CCN(C(=O)C2COc3ccccc3O2)CC1` (stereo not given), the inhibition in assay [1] was 7.5%; in assay [2] it was 17.5% (inactive).

Regarding `COc1ccccc1/C=N/OCC(=O)NCc1ccc2c(c1)OCO2`, the inhibition was 3.5% in assay [1] and 16.5% (inactive) in assay [2].

As to `Cc1csc(=Nc2ccccc2F)n1/N=C/c1ccncc1`, the values for the inhibition in assay [1] and in assay [2] were -3% and 89% (active), respectively.

On to `FC(F)n1c(=S)[nH]c2ccccc21`, for which the inhibition in assay [1] was 0.5%; in assay [2], 13.5% (inactive).

On to `O=C(COc1ccccc1C(=O)NCc1ccccc1)Nc1cccc2nsnc12`, for which the inhibition was 0% in assay [1] and 12% (inactive) in assay [2].

As for `CCN(C(=O)Cn1ncc(Cl)c(Cl)c1=O)C1CCS(=O)(=O)C1` (stereo not given), the inhibition was 6% in assay [1] and 12% (inactive) in assay [2].

As for `CC1=C/C(=N\NC(=O)COc2ccc(C#N)cc2)CC(C)(C)C1`, the inhibition in assay [1] was 2%; in assay [2], 9% (inactive).

Take `Nc1nnc(-c2cccs2)c(=O)n1N`: the inhibition in assay [1] is 70.5%; in assay [2], 20% (inactive).

In the case of `Nc1nc(N)c2nc(-c3ccccc3)c(N)nc2n1`, the figures for the inhibition in assay [1] and in assay [2] were 21% and 5% (inactive), respectively.

Consider `CN1/C(=C\C=N\NC(=O)c2cccnc2)C(C)(C)c2ccccc21`, for which the inhibition in assay [1] was 7%; in assay [2], 43% (inactive).

On to `O=C1NC(C(=O)O)Cc2ccccc21` (stereo not given), for which the inhibition in assay [1] was 9%; in assay [2], 15% (inactive).

As for `S=c1[nH]c(-c2ccccc2)cn1/N=C/c1ccc2c(c1)OCCO2`, the inhibition in assay [1] is 41.5%; in assay [2], 94% (inactive).

On to `O=C(CSc1nc2ccccc2c(=O)n1C1CCCC1)Nc1ccc2c(c1)OCCO2`, for which the inhibition is 6% in assay [1] and 28% (inactive) in assay [2].

As for `N/C(Cc1nc2ccccc2[nH]1)=N\O`, the values for the inhibition in assay [1] and in assay [2] were 2% and 24% (inactive), respectively.

Consider `COc1ccc(C(=O)Nc2ccc(N3CCCCC3)cc2)cc1`, for which the inhibition in assay [1] was -2%; in assay [2] it was 22.5% (inactive).

Turning to `Cn1cccc1C(=O)Nc1ccc2c(c1)nc1n2CCCCC1`, the inhibition in assay [1] was 27%; in assay [2], 18% (inactive).

Take `COc1ccc(N2CCN(C(=S)Cc3ccccc3)CC2)cc1`: the figures for the inhibition in assay [1] and in assay [2] were 5% and 8.5% (inactive), respectively.

Regarding `CC(=O)NCc1ccc(-c2csc(N)n2)o1`, the inhibition is 17.5% in assay [1] and 92.5% (active) in assay [2].

Take `Oc1ccc(/C=N/n2c(-c3ccco3)csc2=Nc2ccc(F)cc2F)c(O)c1`: the inhibition was 19% in assay [1] and 34% (inactive) in assay [2].

For the molecule `Nn1c(NNC(=O)c2ccccc2)nnc(-c2cccs2)c1=O`, the inhibition in assay [1] is 11.5%; in assay [2], 92% (active).

For `COc1cccc(Nc2nnc(SCC(=O)c3cc(C)n(C)c3C)s2)c1`, the values for the inhibition in assay [1] and in assay [2] were 9% and 20% (inactive), respectively.

On to `Cn1c(CC(N)=S)nc2ccccc21`, for which the results for the inhibition in assay [1] and in assay [2] were 17% and 92.5% (active), respectively.
